HADH2 inhib: HADH2 (human) dehydrogenase inhibition; 73,000 compounds, 3.4% hits; recombinant HADH2, NADH fluorescence, beta-hydroxybutyryl-CoA; Potency, µM (top dose mostly 57.1 µM), for the others: at the highest dose activity change, negative = inhibition, most hits filed as inhibitors; Q99714; also: potency is read from the fitted curve at half-maximal effect; % is scaled to controls: 0 for no effect and ±100 for the full control effect; nearly all actives have a fitted effect of over 60% in size
Target sequence (Q99714 whole entry, looked up, one chain of several): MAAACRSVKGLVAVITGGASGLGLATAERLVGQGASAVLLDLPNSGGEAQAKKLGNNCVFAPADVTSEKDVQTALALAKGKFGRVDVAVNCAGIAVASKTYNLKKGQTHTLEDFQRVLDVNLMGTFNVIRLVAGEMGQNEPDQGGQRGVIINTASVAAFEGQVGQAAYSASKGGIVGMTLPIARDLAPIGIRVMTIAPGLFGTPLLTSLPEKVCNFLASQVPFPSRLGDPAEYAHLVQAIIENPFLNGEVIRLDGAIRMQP
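E. coli-expressed His-tagged HADH2 tested at 20 nM in alkaline Tris buffer (pH 9.0); oxidation of 90 uM beta-hydroxybutyryl-CoA with 1 mM NAD+ tracked fluorimetrically for 4 min.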
HSD17B inh: HSD17B dehydrogenase inhibition; recombinant HSD17B10, NADH fluorescence kinetic; Potency, µM (doses to about 57.1 µM), without a hit: at the highest dose activity change, negative = inhibition, most hits filed as inhibitors; 75,000 compounds, 7.6% hits; AID 893;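 also: the protocol describes HADH2 (HSD17B10) and not the HSD17B4 of the title; potency is read from the fitted curve at half-maximal effect; % is scaled to controls: 0 for no effect and ±100 for the full control effect; nearly all actives have a fitted effect of over 70% in size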
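Activity followed as NADH fluorescence increase (ex 360, em 450 nm) every 30 seconds for 4 min, using final 90 uM beta-hydroxybutyryl CoA and 1 mM NAD+. Recombinant His-tagged enzyme, 20 nM, pH 9.0 Tris buffer, 15 min compound preincubation.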
A350 autofl: compound fluoresces in the Alexa 350 spectral region; Compound autofluorescence, 340/450 nm, Alexa 350 dye-equivalents; hits give high values; max dye-equivalent concentration, M; 59,000 compounds, 11% hits; AID 590; in the data active = max dye-equivalent concentration above about 10 nM; inconclusive = mostly about 1.1 nM to 9.6 nM
4MU fluor: compounds fluorescent in 4-MU spectral region; 59,000 compounds, 11% hits; compound autofluorescence, 340/450 nm, 4-MU equivalents; hits give high values; max dye-equivalent concentration, M; in the data active = max dye-equivalent concentration above about 10 nM; inconclusive = mostly about 1.1 nM to 9.6 nM
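Compounds in 100 mM Tris, pH 8.0, sat 15 min at room temperature before fluorescence was read at 340 nm excitation/450 nm emission; a per-plate six-point 4-MU standard curve converted signals to dye-equivalent concentration at each compound concentration.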
AID923: qHTS Assay for Allosteric/Competitive Inhibitors of Caspase-1: Spectroscopic Profiling in AFC Spectral Region | compound fluorescence, AFC spectral region (405/520 nm) | Potency, µM (doses to about 57.5 µM), for the others: top-dose fluorescence increase, hits mostly activators | 75,000 compounds, 1.1% hits | AID 923, 2007; also: potency is read from the fitted curve at half-maximal effect; 0% is about no effect
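Titrations up to 57 uM read every 20 sec for 3 min (405/520 nm) with 50 nM caspase 1 and 5 uM Ac-WEHD-AFC, pH 7.5 HEPES buffer. Fluorescence-vs-time intercept gave baseline, scaled against on-plate AFC standard.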
* marks the source's active call; other numbers are inactive results; i = inactive; ? = inconclusive; / = no result given; [ ] = remark or other dose. Most compounds without a hit are left out; they make up all but 13% or so of the library. Unless noted, calls follow the shape of the dose curve; as a rule, active = well fitted curve in the direction sought with a large enough effect; inconclusive = small, poorly fitted or top-dose-only effect, or another doubt; inactive = no such curve, though single readings can be large; an effect the other way counts as inactive or inconclusive.

SMILES | HADH2 inhib | HSD17B inh | A350 autofl | 4MU fluor | AID923
O=C1OCc2cccc3cccc1c23 | 25µM* | 25µM* | 7.7e-08M* | 7.2e-08M* | 0%
O=C(NC1CCCCCC1)c1nc2ncccn2n1 | -19% | 7% | i | i | -1%
O=C(O)C1Cc2c([nH]c3ccccc23)C(c2ccc3c(c2)OCO3)N1 (stereo not given) | -17% | 32µM* | 3.1e-08M* | 2.6e-08M* | 9%
Cc1cc(N(C)C)c(C#N)c(=O)[nH]1 | 4% | 7% | i | i | 1%
Cc1ccccc1-c1cc(NCCN2CCOCC2)ncn1 | 9% | -1% | i | i | 0%
N#CC1=C(N)Oc2n[nH]c(-c3ccccc3)c2C12C(=O)Nc1ccccc12 (stereo not given) | 5% | 0% | 1.3e-07M* | 1.6e-07M* | 1%
Cc1cc(=O)oc2cc(OCC(O)CN3CCc4ccccc4C3)ccc12 (stereo not given) | ? | 32µM* | 5.2e-07M* | 3.3e-07M* | 4%
CCOc1ccc(-c2nc(C#N)c(N3CCN(CC)CC3)o2)cc1 | / | / | ? | i | /
CSCCC(N)C(=O)NC(CC(C)C)C(=O)NC(Cc1ccccc1)C(=O)O (stereo not given) | / | 7% | / | / | -1%
CC(=O)C(Sc1nn(C)c(=S)s1)C(=O)Nc1ccccc1 (stereo not given) | ? | -15% | i | i | -1%
CCCCCCc1c(C[C@H](N)C(=O)O)o[nH]c1=O | 5% | 4% | / | / | -1%
Cc1ccc(N[C@H](c2ccccc2)c2ccc3cccnc3c2O)cc1 | 8%[11.4 µM] | -5%[11.4 µM] | i | i | 0%[11.5 µM]
O=C(Nc1ncc2c(n1)CC(c1ccccc1)CC2=O)c1ccco1 (stereo not given) | -7% | 0% | ? | i | -1%
CCCn1c(CCC(=O)O)ccc1-c1ccc(F)cc1 | 21% | 32µM* | 1.7e-07M* | 1.8e-07M* | 9%
COC(=O)c1sc(NC(=O)c2oc3ccccc3c2C)nc1C | / | / | 1.7e-08M* | 1.4e-08M* | /
COC(=O)c1ccccc1S(=O)(=O)N(Cc1cc2cc3c(cc2[nH]c1=O)OCO3)C1CCCCC1 | ? | ? | 7.6e-08M* | 1.1e-07M* | 3%
Cc1nc2c3c(-c4ccccc4)c(-c4ccccc4)oc3ncn2n1 | -2% | ? | 1.6e-08M* | 1.3e-08M* | 0%
Nc1ncnc2c1ncn2CCCCC(=O)O | 5%[11.4 µM] | -6%[11.4 µM] | i | i | -2%[11.5 µM]
COC(=O)CSc1nnc2n(C3CCCCC3)c(=O)c3c4c(sc3n12)CCCC4 | 12% | 0% | / | / | -1%
N#Cc1nc(-c2ccc(OCc3ccc(Cl)cc3)cc2)oc1NCc1cccnc1 | 2% | -16% | i | i | 0%
Cc1ccc(-c2ccc(CCC(=O)O)n2CC(=O)O)cc1 | -24% | 25µM* | / | / | 6%
N=C(N)c1ccc(N2CCN(C3CCN(CC(=O)O)CC3)CC2)cc1 | -12% | -21% | / | / | 1%
COc1cccc(NC(=O)c2oc3ccccc3c2NC(=O)c2ccc3c(c2)OCO3)c1 | -21% | 32µM* | 1.5e-07M* | 1.8e-07M* | 1%
COc1ccc(C2C3=C(CCCC3=O)Nc3nc4ccccc4n32)cc1OC (stereo not given) | ? | 16µM* | 7.6e-08M* | 1e-07M* | 3%
O=c1c2c3c(sc2nc2n1CCCS2)CCCC3 | / | / | 1.4e-08M* | 1e-08M* | /
SMILES | HADH2 inhib | HSD17B inh | A350 autofl | 4MU fluor | AID923
COc1ccc(NC(=O)c2ccc3c(c2)OCO3)cc1Cl | 7% | 32µM* | i | i | -2%
Cc1cn2nc(N)c3ccccc3c2n1 | 55% | 25µM* | 1.2e-07M* | 1.3e-07M* | 0%
Cc1cc(=O)oc(C)c1C(=O)O | 1% | 5% | i | i | -2%
N#Cc1nc(-c2ccco2)oc1N1CCCC1 | 3.2µM* | 25µM* | 4.9e-08M* | 4.2e-08M* | 5%
COC(=O)c1ccc(C(NC(=O)OCc2ccccc2)/C(C)=C/[C@@H](C)C(=O)NCCO)cc1 (stereo not given in full) | 23% | 3% | / | / | 0%
N#Cc1c(NC(=O)c2ccncc2)sc2c1CCC2 | 7.9µM* | ? | i | i | -2%
O=C(c1cc(C(F)(F)F)cc(C(F)(F)F)c1)N1CCC2(CCN(Cc3nccs3)CC2)CC1 | 10% | -5% | i | i | 0%

Compound activity (PubChem)
